Results as given in PubChem BioAssay AID1159580 (chemical genetic matrix, 2015).
“And” between values parts separate entries of the source, which are not always exact repeats. Equal entries are not always repeated. The whole screen tested about 5,500 compounds, of which about 2,000 (36%) were called active. Inconclusive results (about 18%) are left out. No stated cut-off is given here; in the data, active means normalized growth mostly below about 0.91 (no sharp cut-off); inconclusive means no clear call, values can overlap the other calls; inactive means mostly above about 0.92. Some of the results follow.

Assay: chemical genetic growth profiling, strain panel (AID 1159580);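 further: tested at 20 µM; growth read once vehicle control cultures reached saturation at 30 °C; 1 = growth at the plate median or of vehicle wells; lower values mean less growth of the strain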
Settings: S. cerevisiae deletion strains, growth OD

Measured: normalized growth

CO[C@@H]1[C@@H](O[C@@H]2O[C@H](C)[C@@H](O[C@H]3C[C@@](C)(O)[C@H](O)[C@H](C)O3)[C@H](N(C)C)[C@H]2O)[C@@H](CC=O)C[C@@H](C)[C@@H](O[C@H]2CC[C@H](N(C)C)[C@@H](C)O2)/C=C/C=C/C[C@H](C)OC(=O)C[C@H]1O
inactive: locus YAL021C, strain ccr4, hits give low values 1.02 | locus YAL026C, strain drs2, hits give low values 1.01 | locus YAL030W, strain snc1, hits give low values 0.997 | locus YBL061C, strain skt5, hits give low values 1.02 | locus YBR009C, strain hhf1, hits give low values 1.01 | locus YBR021W, strain FUR4, hits give low values 1.03 | locus YBR023C, strain chs3, hits give low values 1.01 | locus YBR171W, strain sec66, hits give low values 1.02 | locus YBR229C, strain ROT2, hits give low values 1.02 | locus YBR231C, strain swc5, hits give low values 1.02 | locus YBR279W, strain paf1, hits give low values 1.03 | locus YCL011C, strain gbp2, hits give low values 1.01 | locus YCL016C, strain dcc1, hits give low values 1.01 | locus YCL029C, strain bik1, hits give low values 1 | locus YCL061C, strain MRC1, hits give low values 1.01 | locus YCL069W, strain vba3, hits give low values 1.01 | locus YCR088W, strain abp1, hits give low values 1.02 | locus YDL005C, strain med2, hits give low values 1.01 | locus YDL035C, strain GPR1, hits give low values 1 | locus YDL040C, strain nat1, hits give low values 1.02 | locus YDL074C, strain BRE1, hits give low values 1.04 | locus YDL101C, strain DUN1, hits give low values 1.01 | locus YDL185W, strain tfp1, hits give low values 0.976 | locus YDL192W, strain arf1, hits give low values 0.998 | locus YDR001C, strain nth1, hits give low values 1.01 | locus YDR069C, strain doa4, hits give low values 1 | locus YDR101C, strain arx1, hits give low values 1.02 | locus YDR137W, strain rgp1, hits give low values 1.02 | locus YDR150W, strain NUM1, hits give low values 1.02 | locus YDR159W, strain sac3, hits give low values 1.01 | locus YDR162C, strain NBP2, hits give low values 1.01 | locus YDR195W, strain ref2 1 | locus YDR297W, strain sur2, hits give low values 1.01 | locus YDR318W, strain mcm21, hits give low values 0.996 | locus YDR334W, strain swr1, hits give low values 1.03 | locus YDR335W, strain msn5, hits give low values 1.01 | locus YDR388W, hits give low values 1 | locus YDR392W, strain spt3, hits give low values 1.02 | locus YDR502C, strain sam2, hits give low values 0.989 | locus YEL003W, strain gim4, hits give low values 1.01 | locus YEL037C, strain rad23, hits give low values 1.01 | locus YEL061C, strain CIN8 (second series), hits give low values 1.01 | locus YEL061C, strain CIN8, hits give low values 1.01 | locus YER015W, strain faa2, hits give low values 1 | locus YER016W, strain bim1, hits give low values 1.01 | locus YER110C, hits give low values 0.967 | locus YER111C, strain swi4, hits give low values 1.01 | locus YER155C, strain BEM2 (second series), hits give low values 1.02 | locus YER155C, strain BEM2, hits give low values 1.01 | locus YER167W, strain BCK2, hits give low values 1.02 | locus YFR010W, strain ubp6, hits give low values 1.02 | locus YGL078C, strain dbp3, hits give low values 0.982 | locus YGL086W, strain mad1, hits give low values 0.994 | locus YGL167C, strain pmr1, hits give low values 1.01 | locus YGL173C, strain kem1, hits give low values 1.01 | locus YGL227W, strain vid30, hits give low values 1.02 | locus YGL240W, strain doc1, hits give low values 0.999 | locus YGL248W, strain PDE1, hits give low values 1.02 | locus YGL253W, strain hxk2, hits give low values 1.01 | locus YGR078C, strain PAC10, hits give low values 1.01 | locus YGR135W, strain pre9, hits give low values 0.955 | locus YGR229C, strain SMI1, hits give low values 1.03 | locus YGR252W, strain gcn5, hits give low values 0.95 | locus YHR013C, strain ard1, hits give low values 1.03 | locus YHR027C, strain rpn1, hits give low values 1.01 | locus YHR030C, strain SLT2, hits give low values 1.02 and 0.972 | locus YHR079C, strain IRE1 (second series), hits give low values 1 | locus YHR079C, strain IRE1, hits give low values 0.961 | locus YHR094C, strain hxt1, hits give low values 1 | locus YHR129C, strain ARP1, hits give low values 1.02 | locus YHR142W, strain chs7, hits give low values 1 | locus YHR200W, strain rpn10, hits give low values 0.984 | locus YIL066C, strain RNR3, hits give low values 1.03 | locus YIL073C, strain SPO22, hits give low values 0.928 | locus YIL125W, strain kgd1, hits give low values 0.997 | locus YIR030C, strain dcg1, hits give low values 1 | locus YJL092W, strain hpr5, hits give low values 1.01 | locus YJL095W, strain BCK1 (second series), hits give low values 1.01 | locus YJL095W, strain BCK1, hits give low values 1.01 and 0.969 | locus YJL115W, strain asf1, hits give low values 1.02 | locus YJL129C, strain trk1, hits give low values 1 | locus YJL134W, strain LCB3, hits give low values 1.01 | locus YJL154C, strain vps35, hits give low values 1.02 | locus YJL164C, strain tpk1, hits give low values 1 | locus YJL166W, strain qcr8, hits give low values 1.02 | locus YJL168C, strain set2, hits give low values 0.979 | locus YJL187C, strain SWE1 (second series), hits give low values 1.02 | locus YJL187C, strain SWE1, hits give low values 1.01 | locus YJR043C, strain POL32, hits give low values 1 | locus YJR066W, strain TOR1, hits give low values 0.922 | locus YJR075W, strain HOC1, hits give low values 0.991 | locus YKL009W, strain mrt4, hits give low values 0.969 | locus YKL068W, hits give low values 1.02 | locus YKL085W, strain MDH1 (second series), hits give low values 1.01 | locus YKL085W, strain MDH1, hits give low values 1.01 | locus YKL160W, strain elf1, hits give low values 1.02 | locus YKR001C, strain vps1, hits give low values 0.982 | locus YKR026C, strain gcn3, hits give low values 1.02 | locus YKR091W, strain srl3, hits give low values 1.01 | locus YLL001W, strain dnm1, hits give low values 1.01 | locus YLL026W, hits give low values 1.01 | locus YLL041C, strain sdh2, hits give low values 1.01 | locus YLR027C, strain aat2, hits give low values 1.01 | locus YLR039C, strain RIC1, hits give low values 0.943 | locus YLR058C, strain SHM2, hits give low values 1.02 | locus YLR102C, strain apc9, hits give low values 0.997 | locus YLR113W, strain HOG1, hits give low values 0.965 | locus YLR221C, strain rsa3, hits give low values 1 | locus YLR258W, strain gsy2, hits give low values 1.01 | locus YLR262C, strain YPT6 (second series), hits give low values 1.02 | locus YLR262C, strain YPT6, hits give low values 0.989 | locus YLR268W, strain sec22, hits give low values 0.996 | locus YLR320W, strain mms22, hits give low values 1.02 | locus YLR330W, strain CHS5, hits give low values 1.01 | locus YLR342W, strain FKS1 (second series), hits give low values 0.999 | locus YLR342W, strain FKS1, hits give low values 1.02 | locus YLR357W, strain rsc2, hits give low values 1.02 | locus YLR370C, strain arc18, hits give low values 1.01 | locus YLR371W, strain rom2, hits give low values 1 | locus YLR384C, strain iki3, hits give low values 1.03 | locus YLR418C, strain cdc73, hits give low values 0.967 | locus YML016C, strain PPZ1, hits give low values 1.01 | locus YML032C, strain rad52, hits give low values 0.955 | locus YML120C, strain ndi1, hits give low values 1.01 | locus YML124C, strain tub3, hits give low values 1 | locus YMR058W, strain fet3, hits give low values 1.02 | locus YMR078C, strain ctf18, hits give low values 0.993 | locus YMR125W, strain sto1, hits give low values 1.01 | locus YMR129W, hits give low values 1.02 | locus YMR205C, strain PFK2, hits give low values 1.03 | locus YMR223W, strain ubp8, hits give low values 0.975 | locus YMR231W, strain pep5, hits give low values 1 | locus YMR263W, strain SAP30, hits give low values 1.01 | locus YMR307W, strain GAS1, hits give low values 0.959 | locus YNL067W, strain RPL9B, hits give low values 1.01 | locus YNL071W, strain lat1, hits give low values 1 | locus YNL153C, strain GIM3, hits give low values 1.01 | locus YNL183C, strain NPR1, hits give low values 0.921 | locus YNL209W, strain ssb2, hits give low values 1.02 | locus YNL233W, strain BNI4, hits give low values 1 | locus YNL248C, strain rpa49, hits give low values 1.01 | locus YNL250W, strain rad50, hits give low values 0.989 | locus YNL271C, strain bni1, hits give low values 1 | locus YNL298W, strain CLA4, hits give low values 0.997 | locus YNL307C, strain MCK1, hits give low values 0.993 | locus YNL322C, strain KRE1 (second series), hits give low values 1.01 | locus YNL322C, strain KRE1, hits give low values 1.02 | locus YNR049C, strain mso1, hits give low values 1.02 | locus YNR052C, strain pop2, hits give low values 0.996 | locus YOL012C, strain htz1 0.441 | locus YOL147C, strain pex11, hits give low values 0.991 | locus YOR001W, strain rrp6, hits give low values 0.998 | locus YOR061W, strain CKA2, hits give low values 1.01 | locus YOR069W, strain VPS5, hits give low values 1.01 | locus YOR070C, strain gyp1, hits give low values 1.01 | locus YOR080W, strain dia2, hits give low values 1.01 | locus YOR083W, strain WHI5, hits give low values 1.02 | locus YOR106W, strain vam3, hits give low values 1.03 | locus YOR136W, strain idh2, hits give low values 1 | locus YOR144C, strain elg1, hits give low values 0.992 | locus YOR184W, strain ser1, hits give low values 0.967 | locus YOR231W, strain MKK1, hits give low values 0.973 | locus YOR265W, strain rbl2, hits give low values 1.01 | locus YOR270C, strain vph1, hits give low values 0.997 | locus YOR290C, strain snf2, hits give low values 1 | locus YOR316C, strain cot1, hits give low values 1.01 | locus YPL051W, strain arl3, hits give low values 1.01 | locus YPL055C, strain LGE1, hits give low values 1.03 | locus YPL078C, strain atp4, hits give low values 1.01 | locus YPL106C, strain sse1, hits give low values 1.04 | locus YPL240C, strain hsp82, hits give low values 1.01 | locus YPL256C, strain CLN2, hits give low values 1 | locus YPR119W, strain clb2, hits give low values 0.994 | locus YPR141C, strain kar3, hits give low values 1.02 | locus YPR163C, strain tif3, hits give low values 1.01 | locus YPR167C, strain met16, hits give low values 1 | strain wtn01, hits give low values 0.989
